# Source: PubChem
# Hits are enriched below; roughly 1.2% of the tested compounds scored in any of these assays.
# NFkB transloc inh = blocks IL-1B driven NFkB nuclear translocation in HUVEC cells | HUVEC IL-1B NFkB p65 nuclear translocation imaging | inhibition, % at 2 µM | 94,000 tested, 0.43% active;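 active = inhibition above about 30% together with a positive call from visual inspection of the well image, limit read from the data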;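 note: nuclear over cytoplasmic p65 intensity ratio measured by imaging; 0% = IL-1B stimulated DMSO wells and 100% = unstimulated DMSO wells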
# sEH inh = soluble epoxide hydrolase (human) inhibition; P34913; recombinant human sEH enzymatic activity assay; inhibition, % at 2 µM; 91,000 tested, 0.34% active; in the data active = inhibition above about 80%
# Target sequence (P34913 whole entry, looked up): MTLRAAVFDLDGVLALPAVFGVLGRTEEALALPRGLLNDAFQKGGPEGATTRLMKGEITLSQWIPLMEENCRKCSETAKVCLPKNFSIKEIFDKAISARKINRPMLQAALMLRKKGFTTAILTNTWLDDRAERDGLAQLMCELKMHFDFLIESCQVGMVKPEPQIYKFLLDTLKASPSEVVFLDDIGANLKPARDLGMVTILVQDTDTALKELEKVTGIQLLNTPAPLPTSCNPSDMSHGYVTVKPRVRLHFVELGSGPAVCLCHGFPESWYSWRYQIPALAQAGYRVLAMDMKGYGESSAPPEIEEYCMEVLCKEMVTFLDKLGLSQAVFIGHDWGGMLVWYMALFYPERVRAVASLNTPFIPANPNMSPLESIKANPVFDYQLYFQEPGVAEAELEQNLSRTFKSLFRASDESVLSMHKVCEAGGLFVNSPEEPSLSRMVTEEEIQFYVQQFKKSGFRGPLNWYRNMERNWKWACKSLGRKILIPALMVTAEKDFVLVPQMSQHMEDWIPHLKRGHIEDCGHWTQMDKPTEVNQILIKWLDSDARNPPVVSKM
# HUVEC tox IL1B = toxic to HUVEC cells under IL-1B stimulation | 94,000 tested, 0.41% active | HUVEC cell count loss, Hoechst imaging, IL-1B stimulated | cell count reduction, % at 2 µM | AID 845;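 active = cell count reduction more than 3 SD above the screen-wide mean, cut at about 70% in these data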;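 note: normalized per plate to untreated control cells as the no-loss baseline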
# sEH activator = activators of human soluble epoxide hydrolase; P34913; purified human sEH enzymatic activity, activator screen; activation, % at 2 µM; 91,000 tested, 0.04% active; in the data active = activation above about 37%
# IL1B NFkB pot = enhances IL-1B driven NFkB nuclear translocation. HUVEC IL-1B NFkB p65 nuclear translocation imaging. activation, % at 2 µM. 94,000 tested, 0.3% active. AID 819;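 active = activation above 40%, about the mean plus 3 SD, also judged a hit on visual image review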;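 note: percent activation is computed from the nuclear over cytoplasmic p65 intensity ratio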
# Starred values were filed as active, the others as inactive; nt = no result given.
SMILES,NFkB transloc inh,sEH inh,HUVEC tox IL1B,sEH activator,IL1B NFkB pot
CCOC(=O)c1cnn(-c2ccccc2)c1-n1cccc1C(=O)C(=O)Nc1ccccc1,-8,9,-13,-11,8
COc1ccc(NC(=O)c2ccc(C)cc2Cl)c([N+](=O)[O-])c1,11,-6,79*,4,-11
O=S(=O)(NCCSc1nnc(-c2ccco2)n1-c1ccccc1)c1ccccc1,-86,14,5,-14,86*
NS(=O)(=O)c1ccc(CNC(=O)CC23CC4CC(CC(C4)C2)C3)cc1,32*,51,12,-50,-32
C=C(C)c1nc(N)nc(N)n1,-19,-2,-18,1,19
CCCOC(=O)C1C2C=CC(C2)C1C(=O)OCC(=O)c1ccccc1 (stereo not drawn),14,-1,-2,2,-14
O=C(Nc1ccc(F)cc1)NC1CCCCC1,3,77,0,-77,-3
CC(C)(C)OC(=O)N[C@@H](Cc1ccccc1)c1nnc(S(=O)(=O)Cc2ccccc2)o1,38*,24,-113,-25,-38
Cc1cc(C)c(N(C(=O)Cn2nnc3ccccc32)C(C(=O)NC(C)(C)C)c2ccsc2)c(C)c1 (stereo not drawn),6,-8,0,11,-6
O=C(NCc1ccc2c(c1)OCO2)C1CCN(c2ccc(S(=O)(=O)N3CCCC3)cc2)CC1,-5,86*,-11,-86,5
O=C(CSc1nnc(-c2ccco2)o1)N1c2ccccc2CCc2ccccc21,-12,8,-26,-4,12
CC12C(=O)N(Cc3ccco3)C(=O)C1C1c3ccccc3C2c2ccccc21 (stereo not drawn),0,32,-3,-31,0
CCCc1[nH]nc2c1C(c1cccnc1)C(C#N)=C(N)O2 (stereo not drawn),2,5,-30,-5,-3
Cc1cc(C)nc(SCC(=O)NC2=NC(=O)C(C)S2)n1 (stereo not drawn),-19,-9,78*,9,19
COc1ccc(C2C3=C(CC(C)(C)CC3=O)Nc3c2c(=O)[nH]c(=O)n3Cc2ccccc2)cc1OC (stereo not drawn),-9,2,4,-1,9
O=C(Cc1ccc(-n2cccc2)cc1)N1CCc2ccccc21,-6,-8,32,9,5
O=C(Nc1cccc(F)c1)NC1CCCCC1,-27,88*,-23,-88,27
O=C(NCCc1csc(-c2cccnc2)n1)c1cccc2ccccc12,35*,nt,79*,nt,-35
O=C(NCCc1csc(-c2cccnc2)n1)c1ccccc1,-11,13,-12,-14,11
N/C(Cc1cccs1)=N\OC(=O)COc1ccc(Br)cc1,-60,4,3,-3,60*
O=C(COc1ccccc1)Nc1ccccc1N1CCN(c2ccc(F)cc2)CC1,-4,18,27,-20,4
O=C(OCn1ncc(Br)c(Br)c1=O)c1ccc(F)cc1,20,1,7,-3,-20
COc1ccc(-c2nc3cc(NC(=O)Cc4ccc(OC)c(OC)c4)ccc3o2)cc1,0,80*,-7,-80,0
Cc1nc(=O)cc(-c2ccccc2)n1-c1ccccc1,-5,4,-5,-2,5
CCC(=O)NC(Nc1cc(C)cc(C)n1)(C(F)(F)F)C(F)(F)F,-1,-1,-22,4,1
SMILES,NFkB transloc inh,sEH inh,HUVEC tox IL1B,sEH activator,IL1B NFkB pot
Cc1cccc(N(C)S(=O)(=O)c2ccc3[nH]cc(C(=O)N4CCOCC4)c(=O)c3c2)c1,1,-5,14,6,-1
CC(C)(C)c1ccc(C(=O)N2CCC(C(=O)NCc3ccncc3)CC2)cc1,100*,4,94*,-4,-100
CC(C)C(NC(=O)CN(c1cccc(F)c1)S(C)(=O)=O)C(C)C,-21,0,-32,0,21
CCC(C)NC(=O)CSc1ncccc1C(=O)O (stereo not drawn),0,1,-4,0,0
Cn1cnc2c(N3CCCCC3)nccc21,-4,-8,93*,3,4
CC(C)CCNC(=O)c1ccc2c(c1)ncn2C1CCCCC1,0,11,4,-12,0
COc1ccc(Cc2nnc(SCC(=O)NCC3CCCO3)o2)cc1 (stereo not drawn),6,-17,-15,16,-6
c1ccc(Cn2c(-c3ccco3)nc3nc4ccccc4nc32)cc1,-2,-40,28,38*,2
CC1(C)CC(=O)C2=C(C1)N=c1s/c(=C/c3ccc(F)c(F)c3)c(=O)n1C2c1ccc(F)cc1 (stereo not drawn),13,-33,4,37*,-13
Cc1ccccc1OCCN1C(=O)NC2(CCc3ccccc32)C1=O (stereo not drawn),-13,-2,-8,4,13
COc1ccc(OC)c(C2C3=C(CCCC3=O)NC3=C2C(=O)CCC3)c1,-2,2,-9,-1,2
COC(=O)CC(NC(=O)c1ccco1)c1cccc2ccccc12 (stereo not drawn),-4,1,29,0,-1
CCOC(=O)CSc1nnc2n1C(C)(C)Cc1ccccc1-2,-13,4,-52,-6,13
CC(=O)c1cc(F)c(N2CCN(C(=O)COc3ccc(F)cc3)CC2)cc1C,-16,8,83*,-11,16
Nc1cc(OC(=O)c2cccs2)nn1S(=O)(=O)c1ccccc1,-17,nt,2,nt,17
CCOC(=O)C1=C(C)NC(=O)C(C(N)=O)C1c1ccccc1 (stereo not drawn),-3,-41,-7,37*,3
CCC(CC)C(=O)Nc1cc(OC)c(OC)cc1C(=O)O,-18,-3,0,4,18
CC1Cc2ccccc2N1C(=O)CSc1nnc2n1C(C)(C)Cc1ccccc1-2 (stereo not drawn),98*,5,95*,-6,-98
CC(=O)c1coc2ccc(OCCN3CCCCC3)cc12,-43,3,-27,0,43*
CC(C)CNc1nc(=S)nc(N(C)C)[nH]1,37*,11,21,-8,-37
O=C1c2cccc3c([N+](=O)[O-])ccc(c23)C(=O)N1c1ccccn1,nt,-11,nt,12,nt
Cc1ccccc1-n1ncc2c(SCC(=O)NCc3cccs3)ncnc21,-105,4,-12,-4,105*
O=C(CN1CCN(c2ccccn2)CC1)Nc1ccccc1,-40,6,-31,-4,41*
O=C(CSc1ncnc2c1oc1ccccc12)NC1CCCCC1,-2,34,-4,-31,2
CCS(=O)(=O)NCCc1cc2ccc(C)cc2[nH]c1=O,11,-9,14,10,-11
SMILES,NFkB transloc inh,sEH inh,HUVEC tox IL1B,sEH activator,IL1B NFkB pot
Cc1ccc(SCCC(=O)NCCSCc2ccccc2C)cc1,-5,83*,32,-83,5
COC(=O)c1c(NC(=O)c2ccco2)sc(C(=O)N2CCCC2)c1C,-2,8,-6,-10,2
COCCCNC(=O)c1nc2c(nnn2Cc2cc(C)ccc2C)c(=O)[nH]1,-41,-1,93*,1,41*
COC(=O)C1C(=O)C2=C(CC1C)NC(=O)CC2c1cccc(C)c1 (stereo not drawn),-10,2,90*,-4,10
COC(=O)[C@@H](NC(=O)NCc1ccccc1Cl)C(C)C,-7,89*,-28,-89,7
O=C(CSc1nc2ccccc2c(=O)[nH]1)Nc1ccc(S(=O)(=O)N2CCCC2)cc1,31*,13,11,-14,-31
NS(=O)(=O)c1ccc(CNC(=O)C2CCCCC2)cc1,10,12,16,-10,-10
